A collection of fitness landscapes (doi:10.1016/j.celrep.2020.107928)
In all, about 81,000 sequences were measured (“one-hybrid fitness for binding NBS DNA”: median about -0.1, highest 2% from about 0.36 on). What follows is part of a selection rich in the highest values, with near analogues and random picks from the rest.

B1: Caulobacter ParB omega fusion; a variant is named by its letters at X, in order, B8GW30 (parent)
chain: MESVVVGEPGMSEGRRGLGRGLSALLGEVDAAPAQAPGEQLGGSREAPIEILQRNPDQPRRTFREEDLEDLSNSIREKGVLQPILVRPSPDTAGEYQIVAGERAWRAAQRAGLKTVPIMVRELDDLAVLEIGIIENVQRADLNVLEEALSYKVLMEKFERTQENIAQTIGKSXSHVANXMRLLXLPDEVQSYLVSGELTAXHARAIAAAADPVALAKQIIEGGLSVRETEALARKAPNLSAGKSKGGRPPRVKDTDTQALESDLSSVLGLDVSIDHRGSTGTLTITYATLEQLDDLCNRLTRGI

Variants of: B1
Test: one-hybrid fitness for binding NBS DNA (the Noc-binding site; scaled: cognate 1, non-cognate 0); higher = stronger binding
Settings: with NBS DNA site
Procedure, shortened: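 Selection: bacterial one-hybrid in E. coli USO, HIS3 reporter with the site 19 bp from the promoter, 48 hours at 37°C on M9-minus-histidine plus 0.1 mM IPTG and 5 mM 3-AT. Libraries were Caulobacter ParB with four randomised specificity codons, sequenced on Illumina before and after selection. Fitness is the rescaled log change in variant-to-wild-type read ratio, anchored to the cognate and non-cognate sites.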
In the case of QSNQ, the “one-hybrid fitness for binding NBS DNA” value is reported as ≤ 0.2. With QRYH the “one-hybrid fitness for binding NBS DNA” value was 0.486. For QRNQ, the “one-hybrid fitness for binding NBS DNA” value was 0.439. In the case of QRDM, the “one-hybrid fitness for binding NBS DNA” value is reported as ≤ 0.2. For QRDQ, the “one-hybrid fitness for binding NBS DNA” value was 0.215. With QCNM the “one-hybrid fitness for binding NBS DNA” value was 0.224. QRWH was tested, and the “one-hybrid fitness for binding NBS DNA” value was 0.301. For QRNH, the “one-hybrid fitness for binding NBS DNA” value was 0.598. QRNP was tested, and the “one-hybrid fitness for binding NBS DNA” value was 0.308. QRNM was tested, and the “one-hybrid fitness for binding NBS DNA” value was 0.461. For QRND, the “one-hybrid fitness for binding NBS DNA” value was 0.306. In the case of KICK, the “one-hybrid fitness for binding NBS DNA” value is reported as ≤ 0.2. For QEKS, the “one-hybrid fitness for binding NBS DNA” value was ≤ 0.2. LWPC was tested, and the “one-hybrid fitness for binding NBS DNA” value was ≤ 0.2. QDAY was tested, and the “one-hybrid fitness for binding NBS DNA” value was ≤ 0.2. For RGRV, the “one-hybrid fitness for binding NBS DNA” value was ≤ 0.2. In the case of KRVS, the “one-hybrid fitness for binding NBS DNA” value is reported as 0.395. With KRKH the “one-hybrid fitness for binding NBS DNA” value was 0.482. KRVH was tested, and the “one-hybrid fitness for binding NBS DNA” value was ≤ 0.2. With KRKM the “one-hybrid fitness for binding NBS DNA” value was 0.253. For KRKY, the “one-hybrid fitness for binding NBS DNA” value was 0.368. In the case of KRKS, the “one-hybrid fitness for binding NBS DNA” value is reported as 0.536. For KRKP, the “one-hybrid fitness for binding NBS DNA” value was ≤ 0.2. KRKN was tested, and the “one-hybrid fitness for binding NBS DNA” value was 0.272. In the case of KRYY, the “one-hybrid fitness for binding NBS DNA” value is reported as ≤ 0.2. With KRKD the “one-hybrid fitness for binding NBS DNA” value was ≤ 0.2. KRVD was tested, and the “one-hybrid fitness for binding NBS DNA” value was ≤ 0.2. For KRVY, the “one-hybrid fitness for binding NBS DNA” value was ≤ 0.2. AKVL was tested, and the “one-hybrid fitness for binding NBS DNA” value was ≤ 0.2. With ALSW the “one-hybrid fitness for binding NBS DNA” value was ≤ 0.2. For HILV, the “one-hybrid fitness for binding NBS DNA” value was ≤ 0.2. In the case of LNQE, the “one-hybrid fitness for binding NBS DNA” value is reported as ≤ 0.2. For DNHT, the “one-hybrid fitness for binding NBS DNA” value was ≤ 0.2. In the case of YLSD, the “one-hybrid fitness for binding NBS DNA” value is reported as ≤ 0.2. With HLNK the “one-hybrid fitness for binding NBS DNA” value was ≤ 0.2. MSFM was tested, and the “one-hybrid fitness for binding NBS DNA” value was ≤ 0.2. For LRFR, the “one-hybrid fitness for binding NBS DNA” value was ≤ 0.2. In the case of TEAT, the “one-hybrid fitness for binding NBS DNA” value is reported as ≤ 0.2. For QTRW, the “one-hybrid fitness for binding NBS DNA” value was 0.417. QRYW was tested, and the “one-hybrid fitness for binding NBS DNA” value was 0.203. In the case of QCRW, the “one-hybrid fitness for binding NBS DNA” value is reported as 0.371. In the case of QRRW, the “one-hybrid fitness for binding NBS DNA” value is reported as 0.384. For PRYW, the “one-hybrid fitness for binding NBS DNA” value was ≤ 0.2. In the case of QSRW, the “one-hybrid fitness for binding NBS DNA” value is reported as 0.254. For PRVW, the “one-hybrid fitness for binding NBS DNA” value was ≤ 0.2. With QRDW the “one-hybrid fitness for binding NBS DNA” value was ≤ 0.2. For QTDW, the “one-hybrid fitness for binding NBS DNA” value was ≤ 0.2. QTYW was tested, and the “one-hybrid fitness for binding NBS DNA” value was ≤ 0.2. QPRW was tested, and the “one-hybrid fitness for binding NBS DNA” value was ≤ 0.2. For PRKW, the “one-hybrid fitness for binding NBS DNA” value was 0.446. For NMRT, the “one-hybrid fitness for binding NBS DNA” value was ≤ 0.2. KSRN was tested, and the “one-hybrid fitness for binding NBS DNA” value was ≤ 0.2. In the case of MPIT, the “one-hybrid fitness for binding NBS DNA” value is reported as ≤ 0.2. For SLCY, the “one-hybrid fitness for binding NBS DNA” value was ≤ 0.2. In the case of ADNG, the “one-hybrid fitness for binding NBS DNA” value is reported as ≤ 0.2. In the case of FLPR, the “one-hybrid fitness for binding NBS DNA” value is reported as ≤ 0.2. With QCKW the “one-hybrid fitness for binding NBS DNA” value was 0.324. In the case of QRKW, the “one-hybrid fitness for binding NBS DNA” value is reported as 0.411. For QTKW, the “one-hybrid fitness for binding NBS DNA” value was 0.439. In the case of QTVW, the “one-hybrid fitness for binding NBS DNA” value is reported as ≤ 0.2. With QSKW the “one-hybrid fitness for binding NBS DNA” value was 0.279. With QRVW the “one-hybrid fitness for binding NBS DNA” value was ≤ 0.2. For NCCT, the “one-hybrid fitness for binding NBS DNA” value was ≤ 0.2. PANC was tested, and the “one-hybrid fitness for binding NBS DNA” value was ≤ 0.2. In the case of PYWD, the “one-hybrid fitness for binding NBS DNA” value is reported as ≤ 0.2. With QGMV the “one-hybrid fitness for binding NBS DNA” value was ≤ 0.2. With TIMA the “one-hybrid fitness for binding NBS DNA” value was ≤ 0.2. For FGDS, the “one-hybrid fitness for binding NBS DNA” value was ≤ 0.2. In the case of LKMV, the “one-hybrid fitness for binding NBS DNA” value is reported as ≤ 0.2. RMKY was tested, and the “one-hybrid fitness for binding NBS DNA” value was 0.311. In the case of RGVR, the “one-hybrid fitness for binding NBS DNA” value is reported as ≤ 0.2. RIKD was tested, and the “one-hybrid fitness for binding NBS DNA” value was ≤ 0.2. For RAKR, the “one-hybrid fitness for binding NBS DNA” value was 0.668. For RGKR, the “one-hybrid fitness for binding NBS DNA” value was 0.38. For RAKP, the “one-hybrid fitness for binding NBS DNA” value was ≤ 0.2. RGYR was tested, and the “one-hybrid fitness for binding NBS DNA” value was ≤ 0.2. In the case of RMKR, the “one-hybrid fitness for binding NBS DNA” value is reported as 0.738. In the case of RAVR, the “one-hybrid fitness for binding NBS DNA” value is reported as 0.277. In the case of RIVR, the “one-hybrid fitness for binding NBS DNA” value is reported as 0.28. In the case of RIKR, the “one-hybrid fitness for binding NBS DNA” value is reported as 0.675. For RMVR, the “one-hybrid fitness for binding NBS DNA” value was 0.314. In the case of IRVQ, the “one-hybrid fitness for binding NBS DNA” value is reported as 0.203. With VYLC the “one-hybrid fitness for binding NBS DNA” value was ≤ 0.2. For TESV, the “one-hybrid fitness for binding NBS DNA” value was ≤ 0.2. With QVNP the “one-hybrid fitness for binding NBS DNA” value was ≤ 0.2. With GTKF the “one-hybrid fitness for binding NBS DNA” value was ≤ 0.2. With LEMR the “one-hybrid fitness for binding NBS DNA” value was ≤ 0.2. In the case of RFPS, the “one-hybrid fitness for binding NBS DNA” value is reported as ≤ 0.2. For QVIH, the “one-hybrid fitness for binding NBS DNA” value was ≤ 0.2. GACL was tested, and the “one-hybrid fitness for binding NBS DNA” value was ≤ 0.2. RWYM was tested, and the “one-hybrid fitness for binding NBS DNA” value was ≤ 0.2. With RLKH the “one-hybrid fitness for binding NBS DNA” value was 0.35. RSVR was tested, and the “one-hybrid fitness for binding NBS DNA” value was 0.293. RFVR was tested, and the “one-hybrid fitness for binding NBS DNA” value was ≤ 0.2. For RSKR, the “one-hybrid fitness for binding NBS DNA” value was 0.682. In the case of RLVR, the “one-hybrid fitness for binding NBS DNA” value is reported as 0.257. With RLKR the “one-hybrid fitness for binding NBS DNA” value was 0.686. With RSKN the “one-hybrid fitness for binding NBS DNA” value was ≤ 0.2. In the case of RWKM, the “one-hybrid fitness for binding NBS DNA” value is reported as ≤ 0.2. With NFKR the “one-hybrid fitness for binding NBS DNA” value was ≤ 0.2. RWVM was tested, and the “one-hybrid fitness for binding NBS DNA” value was 0.413. RFKR was tested, and the “one-hybrid fitness for binding NBS DNA” value was 0.522.
